Experiments:
Test in all cases: log2 ratio of Biotin-Ahx-Ub-VS probe labelling (fragment/DMSO); higher = less target engagement (more negative = stronger competition), active = hit call of the paper (q ≤ 0.05, log2 ratio ≤ -1)
Conditions in all cases: compound concentration: 200 uM; treatment time: 3 h
OTUD6B = target: T1, OTUD6B (UniProt Q8N6M0)
T1 sequence (whole entry): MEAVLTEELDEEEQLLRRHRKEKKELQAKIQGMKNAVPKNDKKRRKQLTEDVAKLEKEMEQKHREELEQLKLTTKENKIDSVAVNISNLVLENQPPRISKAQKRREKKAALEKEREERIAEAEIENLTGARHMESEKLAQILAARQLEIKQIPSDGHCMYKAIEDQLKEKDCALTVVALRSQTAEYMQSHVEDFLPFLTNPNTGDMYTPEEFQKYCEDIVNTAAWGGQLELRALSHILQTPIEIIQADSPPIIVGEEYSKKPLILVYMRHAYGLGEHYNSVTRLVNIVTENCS
Outline: (§1)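 Average log2 ratios of fragment over vehicle were obtained by unpaired t-test from global-median-normalised Spectronaut label-free quantities. Proteins with ≥2 unique peptides were included. HEK293T lysate (495 µg per sample) was treated in triplicate with fragment at 200 µM or vehicle for 3 h, then with Biotin-Ahx-Ub-VS at 0.5 µM final for 1 h, and labelled DUBs were NeutrAvidin-enriched and run by diaPASEF LC-MS/MS.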

OTUD7B = target: T2, OTUD7B (UniProt Q6GQQ9)
T2 sequence (whole entry): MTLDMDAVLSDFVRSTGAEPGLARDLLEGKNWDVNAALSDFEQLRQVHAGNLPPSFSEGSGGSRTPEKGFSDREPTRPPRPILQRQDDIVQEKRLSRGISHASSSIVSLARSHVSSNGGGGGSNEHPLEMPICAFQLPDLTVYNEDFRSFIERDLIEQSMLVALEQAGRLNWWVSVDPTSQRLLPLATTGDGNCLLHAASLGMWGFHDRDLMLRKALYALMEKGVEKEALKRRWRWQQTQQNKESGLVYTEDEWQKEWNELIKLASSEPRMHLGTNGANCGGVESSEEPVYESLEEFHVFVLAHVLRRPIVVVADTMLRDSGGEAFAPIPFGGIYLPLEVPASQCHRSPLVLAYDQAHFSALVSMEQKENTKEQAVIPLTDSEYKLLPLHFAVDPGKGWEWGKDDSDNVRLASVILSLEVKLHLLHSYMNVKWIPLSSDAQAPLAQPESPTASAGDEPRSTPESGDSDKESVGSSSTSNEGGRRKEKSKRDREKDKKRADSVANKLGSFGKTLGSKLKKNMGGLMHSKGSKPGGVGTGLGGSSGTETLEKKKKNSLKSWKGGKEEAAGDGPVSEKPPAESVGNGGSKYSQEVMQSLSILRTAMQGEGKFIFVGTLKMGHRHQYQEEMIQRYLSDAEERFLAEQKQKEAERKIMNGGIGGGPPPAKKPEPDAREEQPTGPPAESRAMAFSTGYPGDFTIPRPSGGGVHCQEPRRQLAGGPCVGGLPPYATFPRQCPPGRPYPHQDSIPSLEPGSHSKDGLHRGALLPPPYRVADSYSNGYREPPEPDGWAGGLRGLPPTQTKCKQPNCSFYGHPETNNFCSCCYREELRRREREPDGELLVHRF
Outline: as §1

PRPF8 = PRPF8 (UniProt Q6P2Q9)
Outline: as §1

PSMD7 = target: T3, PSMD7 (UniProt P51665)
T3 sequence (whole entry): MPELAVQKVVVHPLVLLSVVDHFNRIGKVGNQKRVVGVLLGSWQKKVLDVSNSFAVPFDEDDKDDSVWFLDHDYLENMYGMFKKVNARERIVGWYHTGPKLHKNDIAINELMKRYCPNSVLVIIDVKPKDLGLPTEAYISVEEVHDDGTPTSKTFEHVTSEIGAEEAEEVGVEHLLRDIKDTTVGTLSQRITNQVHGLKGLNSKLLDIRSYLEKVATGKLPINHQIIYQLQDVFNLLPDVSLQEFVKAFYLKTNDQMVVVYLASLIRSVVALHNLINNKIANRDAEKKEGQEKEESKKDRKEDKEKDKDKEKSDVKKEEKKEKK
Outline: as §1

UCHL1 = UCHL1 (UniProt P09936)
UCHL1, sequence (P09936 whole entry, looked up): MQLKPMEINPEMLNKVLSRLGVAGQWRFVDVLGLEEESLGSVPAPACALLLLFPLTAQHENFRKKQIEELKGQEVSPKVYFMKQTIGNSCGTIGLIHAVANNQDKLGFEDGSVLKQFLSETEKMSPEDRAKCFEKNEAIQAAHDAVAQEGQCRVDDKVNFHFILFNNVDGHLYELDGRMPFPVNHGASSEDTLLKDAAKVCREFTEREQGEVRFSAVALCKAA
Outline: as §1

UCHL3 = target: T4, UCHL3 (UniProt P15374)
T4 sequence (whole entry): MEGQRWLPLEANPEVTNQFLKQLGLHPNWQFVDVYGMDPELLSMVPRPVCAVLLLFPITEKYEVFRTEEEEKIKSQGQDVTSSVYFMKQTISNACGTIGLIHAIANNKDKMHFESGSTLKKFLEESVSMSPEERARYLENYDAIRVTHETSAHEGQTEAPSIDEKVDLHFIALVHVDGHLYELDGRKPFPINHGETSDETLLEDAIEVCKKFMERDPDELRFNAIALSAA
Outline: as §1

UCHL5 = target: T5, UCHL5 (UniProt Q9Y5K5)
T5 sequence (whole entry): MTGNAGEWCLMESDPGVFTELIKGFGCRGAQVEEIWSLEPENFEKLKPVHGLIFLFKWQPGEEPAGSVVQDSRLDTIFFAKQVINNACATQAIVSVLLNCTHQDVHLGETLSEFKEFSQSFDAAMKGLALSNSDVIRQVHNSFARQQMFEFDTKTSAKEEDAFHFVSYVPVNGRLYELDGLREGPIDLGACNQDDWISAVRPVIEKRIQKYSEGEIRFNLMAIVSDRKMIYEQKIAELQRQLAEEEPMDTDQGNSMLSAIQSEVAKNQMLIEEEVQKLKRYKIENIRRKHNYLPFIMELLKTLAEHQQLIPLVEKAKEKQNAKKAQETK
Outline: as §1

USP10 = USP10 (UniProt Q14694)
USP10, sequence (Q14694 whole entry): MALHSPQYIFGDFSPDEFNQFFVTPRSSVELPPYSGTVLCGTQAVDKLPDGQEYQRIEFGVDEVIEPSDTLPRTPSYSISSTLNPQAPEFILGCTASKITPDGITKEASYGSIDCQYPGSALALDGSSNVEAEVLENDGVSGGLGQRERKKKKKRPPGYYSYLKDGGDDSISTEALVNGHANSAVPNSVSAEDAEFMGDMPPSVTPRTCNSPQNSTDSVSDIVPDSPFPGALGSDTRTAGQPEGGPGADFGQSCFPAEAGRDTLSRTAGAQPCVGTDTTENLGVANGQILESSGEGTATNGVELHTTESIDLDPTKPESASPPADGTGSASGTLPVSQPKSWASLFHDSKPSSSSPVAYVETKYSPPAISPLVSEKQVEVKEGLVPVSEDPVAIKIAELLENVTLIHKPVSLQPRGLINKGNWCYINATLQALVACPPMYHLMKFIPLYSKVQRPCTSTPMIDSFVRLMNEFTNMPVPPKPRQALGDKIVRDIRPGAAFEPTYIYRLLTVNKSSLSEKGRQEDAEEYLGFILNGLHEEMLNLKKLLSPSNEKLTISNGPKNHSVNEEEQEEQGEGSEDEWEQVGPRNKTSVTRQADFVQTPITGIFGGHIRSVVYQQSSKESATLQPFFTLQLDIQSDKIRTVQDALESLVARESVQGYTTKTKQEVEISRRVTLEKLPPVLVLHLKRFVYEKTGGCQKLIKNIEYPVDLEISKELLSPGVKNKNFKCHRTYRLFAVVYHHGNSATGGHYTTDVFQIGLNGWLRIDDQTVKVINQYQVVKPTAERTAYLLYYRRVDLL
Outline: as §1

USP15 = target: T6, USP15 (UniProt Q9Y4E8)
T6 sequence (whole entry): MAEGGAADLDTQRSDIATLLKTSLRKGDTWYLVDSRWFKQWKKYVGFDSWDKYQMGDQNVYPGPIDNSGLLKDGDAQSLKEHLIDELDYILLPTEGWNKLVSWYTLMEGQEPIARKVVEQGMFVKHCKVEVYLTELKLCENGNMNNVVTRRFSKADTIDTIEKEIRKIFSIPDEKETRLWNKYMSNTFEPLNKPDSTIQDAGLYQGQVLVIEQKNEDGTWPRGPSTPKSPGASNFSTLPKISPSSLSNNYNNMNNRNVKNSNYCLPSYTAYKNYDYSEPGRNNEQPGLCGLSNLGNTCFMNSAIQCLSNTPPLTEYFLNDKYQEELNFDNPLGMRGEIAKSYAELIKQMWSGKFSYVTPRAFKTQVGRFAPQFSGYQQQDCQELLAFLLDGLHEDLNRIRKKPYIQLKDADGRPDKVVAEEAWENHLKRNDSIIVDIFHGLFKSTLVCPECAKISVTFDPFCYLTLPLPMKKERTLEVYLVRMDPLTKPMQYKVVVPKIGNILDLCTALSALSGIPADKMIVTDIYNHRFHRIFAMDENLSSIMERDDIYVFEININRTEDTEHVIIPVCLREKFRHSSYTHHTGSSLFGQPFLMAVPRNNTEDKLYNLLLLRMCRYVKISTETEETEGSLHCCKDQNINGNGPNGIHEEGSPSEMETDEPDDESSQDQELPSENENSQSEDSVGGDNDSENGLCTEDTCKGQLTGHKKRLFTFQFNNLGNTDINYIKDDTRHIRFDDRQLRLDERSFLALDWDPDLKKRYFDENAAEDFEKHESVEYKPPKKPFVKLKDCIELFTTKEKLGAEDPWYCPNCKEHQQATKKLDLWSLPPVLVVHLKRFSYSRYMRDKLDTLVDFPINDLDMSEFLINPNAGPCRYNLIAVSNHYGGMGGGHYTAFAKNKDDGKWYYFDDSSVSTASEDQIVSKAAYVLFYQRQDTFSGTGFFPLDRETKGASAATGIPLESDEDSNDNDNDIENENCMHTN
Outline: as §1

USP16 = USP16 (UniProt Q9Y5T5)
USP16, sequence (Q9Y5T5 whole entry, looked up): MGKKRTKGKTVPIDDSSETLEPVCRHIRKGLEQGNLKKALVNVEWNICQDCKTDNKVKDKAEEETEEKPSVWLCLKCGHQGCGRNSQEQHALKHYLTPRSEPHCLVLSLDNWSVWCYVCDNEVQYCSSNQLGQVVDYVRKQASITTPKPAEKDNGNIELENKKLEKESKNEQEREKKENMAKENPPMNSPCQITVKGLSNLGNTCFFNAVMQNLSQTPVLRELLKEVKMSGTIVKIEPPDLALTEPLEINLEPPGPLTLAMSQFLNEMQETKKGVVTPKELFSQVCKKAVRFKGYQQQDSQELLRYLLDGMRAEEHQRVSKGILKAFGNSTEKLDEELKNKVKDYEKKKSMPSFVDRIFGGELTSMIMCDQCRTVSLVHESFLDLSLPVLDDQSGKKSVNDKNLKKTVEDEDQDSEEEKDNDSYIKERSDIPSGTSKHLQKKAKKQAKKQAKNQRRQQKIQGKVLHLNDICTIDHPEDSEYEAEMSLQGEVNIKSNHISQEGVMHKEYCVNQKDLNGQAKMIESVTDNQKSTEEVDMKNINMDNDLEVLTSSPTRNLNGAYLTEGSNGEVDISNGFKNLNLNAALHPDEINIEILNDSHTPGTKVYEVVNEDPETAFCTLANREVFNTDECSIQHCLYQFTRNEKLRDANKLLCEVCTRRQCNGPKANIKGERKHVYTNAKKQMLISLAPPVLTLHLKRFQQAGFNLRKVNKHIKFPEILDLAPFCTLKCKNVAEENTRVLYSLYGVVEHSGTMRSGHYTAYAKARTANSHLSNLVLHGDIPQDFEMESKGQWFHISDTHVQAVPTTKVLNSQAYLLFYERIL
Outline: as §1

Measured: log2 ratio of Biotin-Ahx-Ub-VS probe labelling

Cc1ccc(C)c(NC(=O)CCl)c1
active: UCHL1 -1.17
inactive: OTUD6B -0.56 | OTUD7B -0.844 | PRPF8 -0.000105 | PSMD7 -0.209 | UCHL3 -0.416 | UCHL5 -0.568 | USP10 -0.39 | USP15 -0.203 | USP16 -0.0434

Reference: the supplement of paper PMC11732987, “Enantioselective OTUD7B fragment discovery through chemoproteomics screening and high-throughput optimisation” (Communications Chemistry, 2025)
